# Calls of active or inactive are those of the source. Calls follow the shape of the full dose curve.
# Molecular target: Thyrotropin-releasing hormone receptor (Homo sapiens) (UniProt P34981)
# Test: qHTS assay to identify small molecule agonists of the thyrotropin-releasing hormone receptor (TRHR) signaling pathway (AID 1346891);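 also: HEK293 cells expressing TRHR with calcium dye readout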
# Conditions: TRHR-HEK293 calcium fluorescence, agonist mode; series mostly up to 57.6 µM
# Description: National Center for Advancing Translational Sciences [NCATS] NIH Chemical Genomics Center [NCGC] U.S. Environmental Protection Agency [EPA] National Institutes of Environmental Health Sciences [NIEHS] National Toxicology Program [NTP] Assay overview: Thyrotropin-releasing hormone (TRH) receptor (TRHR) is a G-protein-coupled receptor which binds the tripeptide thyrotropin releasing hormone. TRHR is found in the brain and, when bound by TRH, acts (through phospholipase C) to increase intracellular inositol trisphosphate. It plays a crucial role in the anterior pituitary where it controls the synthesis and secretion of thyroid stimulating hormone and prolactin. The TRHR-Hek293 assay is a cell-based assay, and it has the potential to screen G protein-coupled receptors. A compound/drug can either activate (agonist) or suppress (antagonist) GPCRs that can be monitored by levels of intracellular calcium. Using this assay, the Tox21 10K compound library was screened to identify potential TRHR agonists.
# Assay Protocol Summary: The TRHR-Hek293 cells were dispensed at 1500cells/4uL/well in 1536-well black-clear bottom plates using a Multidrop dispenser. After the assay plates were incubated at a 37 C/5% CO2 incubator for 18 hours, 4 uL of Dye-Loading Solution was added to each well. The plates were incubated at 37 C for 2 hours. For agonist mode, 23 nL of compounds dissolved in DMSO, positive controls or DMSO only was transferred to the assay plate by a pin tool. The fluorescence intensity in the plates was measured using FDSS 7000EX kinetic plate reader for 3 min at 1 sec intervals. Each test compound was measured at 15 concentrations and in triplicates.
# Thyrotropin-releasing hormone receptor (Homo sapiens), sequence (P34981 whole entry, looked up): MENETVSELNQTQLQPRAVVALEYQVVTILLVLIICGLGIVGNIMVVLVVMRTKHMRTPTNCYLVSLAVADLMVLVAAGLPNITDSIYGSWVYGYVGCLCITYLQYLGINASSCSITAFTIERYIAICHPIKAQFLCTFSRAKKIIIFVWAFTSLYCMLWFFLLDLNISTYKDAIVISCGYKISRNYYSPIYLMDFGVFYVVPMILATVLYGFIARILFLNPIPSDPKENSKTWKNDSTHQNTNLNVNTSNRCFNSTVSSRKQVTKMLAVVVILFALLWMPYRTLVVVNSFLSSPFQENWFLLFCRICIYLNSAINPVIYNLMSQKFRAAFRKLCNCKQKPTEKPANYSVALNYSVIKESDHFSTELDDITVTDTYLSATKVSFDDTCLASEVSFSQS
row,Compound,outcome
1,C=C(C)CC(C)(C)C,inactive
2,COc1ccc([C@@H]2CC(=O)c3c(O)cc(O[C@@H]4O[C@H](CO[C@@H]5O[C@@H](C)[C@H](O)[C@@H](O)[C@H]5O)[C@@H](O)[C@H](O)[C@H]4O)cc3O2)cc1OC,inactive
3,CC(=O)C(C)C,inactive
4,C1CCCNCC1,inactive
5,CCCCC(=O)O,inactive
6,N#CCC(=O)O,inactive
7,CCCOCC(C)O (stereo not given),inactive
8,O=[N+]([O-])c1cc(C(F)(F)F)ccc1Cl,inactive
9,NC(=O)NC(N)=O,inactive
10,CCCCC(CC)COC(=O)c1ccc(C(=O)OCC(CC)CCCC)cc1 (stereo not given),inactive
11,COC(=O)OC,inactive
12,CC(=O)c1nccs1,inactive
13,Cc1cc(C)c(O)c(C)c1,inactive
14,COc1c2ccoc2cc2oc(=O)ccc12,inactive
15,NCCNCCNCCN,inactive
16,CC(=O)OC[C@H]1O[C@@](COC(C)=O)(O[C@H]2O[C@H](COC(C)=O)[C@@H](OC(C)=O)[C@H](OC(C)=O)[C@H]2OC(C)=O)[C@@H](OC(C)=O)[C@@H]1OC(C)=O,inactive
17,CC(=O)CC(=O)N(C)C,inactive
18,OCC(CO)(CO)CO,inactive
19,O=c1c(O)c(-c2ccc(O)c(O)c2)oc2cc(O)cc(O)c12,inactive
20,Cc1cc(C)cc(O)c1,inactive

row,Compound,outcome
1,O=[N+]([O-])c1ccccc1C(F)(F)F,inactive
2,Brc1ccc(Oc2ccc(Br)cc2)cc1,inactive
3,CCCN(CCC)C(=O)SCC,inactive
4,COC(=O)/C=C\C(=O)OC,inactive
5,COc1c(Cl)ccc(Cl)c1C(=O)O,inactive
6,Nc1cccc(C(F)(F)F)c1,inactive
7,CC(C)(CO)CO,inactive
8,CC(COCC(C)OC(=O)c1ccccc1)OC(=O)c1ccccc1 (stereo not given),inactive
9,Cc1ccncc1,inactive
10,CC(C)c1ccc(C(C)C)cc1,inactive
11,Cc1ccc(C(C)C)cc1,inactive
12,NC(N)=S,inactive
13,CC1=CC(=O)CC(C)(C)C1,inactive
14,COc1ccccc1[N+](=O)[O-],inactive
15,COc1ccc2cc3[n+](cc2c1OC)CCc1cc2c(cc1-3)OCO2,inactive
16,COC(=O)CCCCC(=O)OC,inactive
17,OC[C@H]1O[C@@H](Oc2ccc(O)cc2)[C@H](O)[C@@H](O)[C@@H]1O,inactive
18,O=C1OC(=O)c2c(Cl)c(Cl)c(Cl)c(Cl)c21,inactive
19,CCCCCNCCCCC,inactive
20,Cc1ccc([N+](=O)[O-])cc1N,inactive

# Reference: PubChem BioAssay (Tox21)
